Bioassay records deposited in PubChem by National Center for Advancing Translational Sciences (NCATS).
hNpr1 antagonist – human Npr1 receptor antagonism. P16066. HEK293 hNpr1 GloSensor cGMP, ANP-stimulated luminescence. Potency, µM (titrated, usually from 46.3 µM), usual class: inhibitors. 1.6% of 76,000 active; calls by dose curve; further: nearly all actives have a fitted effect of over 60% in size
Target sequence (P16066 whole entry, looked up): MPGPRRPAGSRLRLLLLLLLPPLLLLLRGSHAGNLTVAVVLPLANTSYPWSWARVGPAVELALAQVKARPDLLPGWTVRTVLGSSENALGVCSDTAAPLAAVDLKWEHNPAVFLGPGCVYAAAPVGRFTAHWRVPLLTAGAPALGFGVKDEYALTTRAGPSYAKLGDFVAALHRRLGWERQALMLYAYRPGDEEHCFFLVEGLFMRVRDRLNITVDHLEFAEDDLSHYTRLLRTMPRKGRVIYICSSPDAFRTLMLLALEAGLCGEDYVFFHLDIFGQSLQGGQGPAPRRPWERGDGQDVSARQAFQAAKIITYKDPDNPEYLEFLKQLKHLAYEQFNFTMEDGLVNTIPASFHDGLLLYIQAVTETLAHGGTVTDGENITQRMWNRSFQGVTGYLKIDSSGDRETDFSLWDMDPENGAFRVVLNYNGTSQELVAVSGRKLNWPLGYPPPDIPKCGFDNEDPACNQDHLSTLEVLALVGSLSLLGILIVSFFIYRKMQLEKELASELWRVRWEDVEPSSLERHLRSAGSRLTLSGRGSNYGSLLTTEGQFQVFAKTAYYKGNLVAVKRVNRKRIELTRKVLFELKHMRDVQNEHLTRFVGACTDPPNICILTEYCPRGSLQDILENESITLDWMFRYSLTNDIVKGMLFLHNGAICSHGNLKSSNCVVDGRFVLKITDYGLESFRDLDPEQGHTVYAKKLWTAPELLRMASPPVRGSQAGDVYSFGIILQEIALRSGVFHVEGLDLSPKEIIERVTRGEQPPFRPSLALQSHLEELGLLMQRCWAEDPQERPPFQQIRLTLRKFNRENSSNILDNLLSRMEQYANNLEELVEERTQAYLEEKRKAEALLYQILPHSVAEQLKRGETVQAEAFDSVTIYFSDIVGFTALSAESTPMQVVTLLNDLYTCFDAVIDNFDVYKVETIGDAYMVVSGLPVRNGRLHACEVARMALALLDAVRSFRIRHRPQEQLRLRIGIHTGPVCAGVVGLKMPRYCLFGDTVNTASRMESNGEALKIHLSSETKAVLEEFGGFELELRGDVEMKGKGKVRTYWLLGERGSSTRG
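HEK293 cells stably expressing human Npr1 and cGMP GloSensor pGS-40F, loaded 2 h with 2% GloSensor reagent, given compound 30 min at room temperature. Luminescence read before and 20 min after 0.1 nM hNppA.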
3T3 cytotox – cytotoxic compounds in NIH 3T3 cells | Potency, µM (highest dose often 96.7 µM), most hits filed as inhibitors | NIH 3T3 viability, CellTiter-Glo ATP luminescence, 48-72 h | 4.3% of 94,000 active; further: nearly all actives have a fitted effect of over 55% in size
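First NIH 3T3 cells are plated at 400 cells/well; next compound is pinned in; then plates incubate 48 or 72 hr at 37 °C; finally CellTiter-Glo is added and luminescence read after 10 min.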
HEK293 tox – kills HEK 293 cells; HEK 293 viability, ATP luminescence (CellTiter-Glo), 48-72 h; 6.6% of 94,000 active; Potency, µM (highest dose often 115 µM), hits mostly inhibitors; AID 1345083; further: nearly all actives have a fitted effect of over 60% in size
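HEK 293 seeded at 250 cells/well receive compound via pintool. After 48 or 72 hr at 37 degree Celsius, 5% CO2 and 95% humidity, CellTiter-Glo is dispensed and luminescence read following 10 min at room temperature.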
GPT2 inh – GPT2 alanine aminotransferase inhibition; Recombinant GPT2, coupled pyruvate oxidase/HRP Amplex Red fluorescence; Potency, µM (top dose mostly 57.7 µM), most hits filed as inhibitors; 0.25% of 100,000 active; AID 1671188; Q8TD30; further: nearly all actives have a fitted effect of over 60% in size
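Inhibition is scored from Amplex Red fluorescence generated when pyruvate oxidase and HRP act on pyruvate released by GPT2. Reactions contain 10ng/uL enzyme, 250uM a-KG and 2mM L-alanine and run 30 min at room temperature.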
FLuc inh – Photinus pyralis luciferase inhibition; AID 1347043; purified P. pyralis luciferase, luminescence, biochemical; 2.5% of 76,000 active; Potency, µM (top dose mostly 115 µM), hits mostly inhibitors; P08659; further: nearly all actives have a fitted effect of over 65% in size
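Purified P. pyralis luciferase (10nM final) in 50mM Tris acetate pH 7.5, 10mM Mg acetate, 0.01% Tween-20, 0.05% BSA with 10uM D-luciferin and 10uM ATP. Compounds titrated qHTS. Luminescence imaged on CCD.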
Hits are given with their value; . = inactive; ? = inconclusive; / = not tested or not shown. Shown are actives, neighbours in structure and some others; about 10% of the full set was active somewhere. Unless noted, the call rests on the fitted dose curve; in most records, active means well fitted curve in the direction sought with a large enough effect; inconclusive means small, poorly fitted or top-dose-only effect, or another doubt; inactive means no such curve, though single readings can be large; an effect the other way counts as inactive or inconclusive.

SMILES | hNpr1 antagonist | 3T3 cytotox | HEK293 tox | GPT2 inh | FLuc inh
CCCNC(=O)OC[C@H]1C[C@@H]2CCN1C[C@@H]2c1cc(C(CC)CC)nc(-c2ccncc2)n1 | ? | 39.8µM | ? | . | .
COc1cc2c(cc1OCc1ccccc1)N(C(=O)c1ccccc1OC)CC21CCN(C)CC1 | . | 28.2µM | 79.4µM | . | .
c1ccc([C@@H]2C[C@H]2NC2CCNCC2)cc1 | / | / | / | . | /
O=C(NC[C@H]1C[C@@H]2CCN1C[C@@H]2CN1CCN(c2ccc(F)cc2)CC1)Nc1ccccc1 | . | . | ? | . | .
COc1cc2c(cc1OCc1ccccc1)N(C(=O)C1CCC(C)CC1)CC21CCN(C)CC1 (stereo not given) | . | 20µM | 28.2µM | . | .
CCOC(=O)[C@H]1CN(C(=O)COc2ccccc2)[C@]2(C)C(=O)N(CC(=O)N(C)C)c3ccccc3[C@H]12 | / | ? | . | / | /
Cc1cccc(NC(=O)N2[C@H]3CC[C@@H]2c2cnc(-c4ccccc4)nc2C3)c1 | . | ? | 40µM | . | .
COc1ccc(-c2cc([C@H]3CN4CC[C@H]3C[C@@H]4CNC(=O)c3cccs3)n(C)n2)cc1OC | . | ? | ? | . | .
CC(C)c1ccc(NC(=O)OC[C@H]2C[C@@H]3CCN2C[C@@H]3c2cc(C3CCCC3)nc(-c3ccncc3)n2)cc1 | . | 4.47µM | 3.55µM | . | ?
CCS(=O)(=O)N1[C@H]2CC[C@@H]1c1cnc(-c3ccc(F)cc3)nc1C2 | ? | . | 40µM | ? | .
Cc1nc(-c2ccccc2Br)cc([C@H]2CN3CC[C@H]2C[C@@H]3CNC(=O)NC2CCCCC2)n1 | . | ? | ? | . | .
COc1cc2c(cc1Oc1ccccc1)NC(=O)C21CCN(C(=O)c2cccnc2)CC1 | . | ? | 56µM | . | .
O=C(Nc1ccc2n(c1=O)C[C@H]1C[C@@H]2CN(Cc2ccc(F)cc2)C1)c1cccs1 | ? | ? | 25.1µM | ? | ?
CCC1(N2CCN(C(=O)Cc3ccccc3OC)CC2)CCN(C(=O)NC)C1 (stereo not given) | . | . | . | . | ?
COCC(=O)NC[C@H]1C[C@@H]2CCN1C[C@@H]2c1cc(-c2ccc3ccccc3c2)nn1C | . | 35µM | 50µM | . | ?
COCC(=O)NC1CCC12CCNCC2 (stereo not given) | . | . | . | . | .
CC(C)(C)c1ccc(-c2cn(C[C@H]3CC4CCN3C[C@@H]4C(=O)NC3CCCCC3)nn2)cc1 (stereo not given in full) | . | ? | 31.6µM | . | .
COc1ccc(S(=O)(=O)N2C[C@@H]3C[C@H](C2)c2c(-c4cccs4)ccc(=O)n2C3)cc1 | . | . | . | . | .
CCc1cnc(N2CCC3(CC2)C(=O)Nc2cc(OCc4ccccc4)c(OC)cc23)nc1 | . | ? | ? | ? | .
Cc1ncc2c(n1)C[C@@H]1CC[C@H]2N1S(=O)(=O)c1ccc(F)c(C)c1 | . | . | . | . | .
COc1ccc(-c2cn(C[C@H]3C[C@@H]4CCN3C[C@@H]4C(=O)NC3CC3)nn2)cc1 | . | . | . | . | .
COc1cc2c(cc1OCc1ccncc1)NC(=O)C21CCN(Cc2cccnc2)CC1 | . | ? | ? | . | .
CC(C)(C)c1ccc(NC(=O)OC[C@H]2C[C@@H]3CCN2C[C@@H]3c2cc(C3CCCC3)nc(-c3ccncc3)n2)cc1 | . | 20µM | 20µM | . | ?
O=C(Nc1ccc2n(c1=O)C[C@H]1C[C@@H]2CN(C(=O)COc2ccccc2)C1)c1cccs1 | . | ? | ? | . | .
COc1ccc2c(c1)C1(CCN(C(=O)COc3ccc(Cl)cc3)C1)C(=O)N2C (stereo not given) | . | ? | . | . | 28.2µM
SMILES | hNpr1 antagonist | 3T3 cytotox | HEK293 tox | GPT2 inh | FLuc inh
Cc1ccc(C)c(S(=O)(=O)N2[C@H]3CC[C@@H]2c2cnc(-c4ccccc4)nc2C3)c1 | ? | . | . | . | .
CC(C(O)c1ccccc1)N(C)C/C=C/c1ccccc1 (stereo not given) | / | / | / | . | /
COc1ccc(NC(=O)NC[C@H]2C[C@@H]3CCN2C[C@@H]3c2cc(-c3ccccc3Br)nc(C)n2)cc1 | . | ? | 79.4µM | . | .
COc1ccc(C(=O)NC[C@H]2C[C@@H]3CCN2C[C@@H]3c2cc(-c3ccc4ccccc4c3)nn2C)cc1 | . | ? | 18µM | . | .
COc1cc2c(cc1OCc1ccccc1)N(C(=O)C(C)C)CC21CCN(C)CC1 | . | 89.1µM | ? | . | .
c1ccc(-c2ncc3c(n2)C[C@@H]2CC[C@H]3N2)cc1 | . | . | . | . | .
O=C(Nc1ccccc1)[C@H]1CN2CCC1C[C@@H]2Cn1cc(CSc2ccccc2)nn1 (stereo not given in full) | . | 100µM | 100µM | ? | .
COc1cc2c(cc1OCc1ccccc1)N(C(=O)c1ccc3[nH]ccc3c1)CC21CCN(C)CC1 | . | 22.4µM | 35.5µM | . | .
COc1ccc2c(c1)C1(CCN(S(=O)(=O)c3ccc(Cl)cc3)C1)C(=O)N2C (stereo not given) | . | . | 50.1µM | . | .
CN(C)c1ccc(C(=O)NC[C@H]2C[C@@H]3CCN2C[C@@H]3c2cc(C3CCCCC3)nn2C)cc1 | . | ? | ? | . | .
Cn1nc(-c2ccc3ccccc3c2)cc1[C@H]1CN2CC[C@H]1C[C@@H]2CNC(=O)c1cccs1 | . | 25µM | 20µM | . | ?
COc1ccc(NC(=O)N2[C@H]3CC[C@@H]2c2cnc(C)nc2C3)cc1F | . | . | . | . | .
CNc1ccc(OC2CCNCC2)nc1 | . | . | . | ? | .
COc1cc2c(cc1OCC1CC1)NC(=O)C21CCN(C(=O)CCc2cccnc2)CC1 | . | ? | . | . | .
Cn1nc(C2CCCCC2)cc1[C@H]1CN2CC[C@H]1C[C@@H]2CNC(=O)c1cccs1 | . | ? | 100µM | . | .
COc1cc2c(cc1OC1CCCC1)NC(=O)C21CCN(C(=O)c2cccc(C#N)c2)CC1 | . | 22µM | ? | . | .
CCC(CC)c1cc([C@H]2CN3CC[C@H]2C[C@@H]3CNC(=O)C2CC2)nc(-c2ccncc2)n1 | . | . | . | . | .
COc1cc2c(cc1OCC1CC1)NC(=O)C21CCN(C(=O)c2cccnc2)CC1 | . | 25µM | . | . | .
N#Cc1cccc(-c2ccc(=O)n3c2[C@@H]2C[C@@H](CN(C(=O)Nc4ccccc4)C2)C3)c1 | . | . | . | . | ?
